High-throughput results (PubChem)
TIM10 inh – growth inhibitors of isogenic TIM10 control yeast, primary screen, counter-screen for tim10-1 yeast inhibitor project, luminescence, uHTS. S. cerevisiae TIM10 strain growth, BacTiter-Glo luminescence, 24 h. inhibition, % at 10 µM. 1.4% of 330,000 active;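 active = inhibition of 40% or more at the single tested concentration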;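 also: wild-type TIM10 isogenic control strain grown at permissive 25 °C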
tim10-1 inh – growth inhibitors of tim10-1 mutant yeast, primary screen, luminescence, uHTS; S. cerevisiae tim10-1 ts strain growth, BacTiter-Glo, 24 h; inhibition, % at 20 µM; 2.2% of 330,000 active;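 active = inhibition of at least 40%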;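 also: mutant grown at 25 °C; 0% = DMSO wells with yeast and 100% = wells holding no yeast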
tim23-1 inh – growth inhibitors of tim23-1 mutant yeast, primary screen, luminescence, uHTS; S. cerevisiae tim23-1 growth, BacTiter-Glo luminescence, 24 h; inhibition, % at 20 µM; 1.3% of 330,000 active; AID 463212, 2010;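 active = growth inhibition of the mutant yeast at or above 50%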;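 also: temperature-sensitive mutant grown at 25 °C; plate controls were DMSO-treated mutant yeast for no effect and medium wells lacking yeast for full effect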
MPTP inh – mitochondrial permeability transition pore inhibitors, primary screen, biochemical, isolated mouse mitochondria, absorbance; Ca2+ swelling absorbance, 30 min; AID 602449, 2012; inhibition, % at 10 µM; 1.4% of 360,000 active;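 active = inhibition of 50% or more, scaled per plate between neutral and stimulator controls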;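 also: 0% = DMSO wells given calcium and 100% = 1 mM EGTA wells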
Mdm2 MdmX PPI – inhibitors of human Mdm2-MdmX association, primary screen, cell-based, luminescence, split luciferase, SaOS-2, uHTS; Protein Mdm4 (Homo sapiens) + E3 ubiquitin-protein ligase Mdm2 (Homo sapiens), …; SaOS-2 split-luciferase Mdm2/MdmX complementation; inhibition, % at 8 µM; 3% of 330,000 active; AID 485346, 2010;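 active = inhibition of at least 50% at 8 µM in the primary screen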
Target sequence (O15151 whole entry, looked up): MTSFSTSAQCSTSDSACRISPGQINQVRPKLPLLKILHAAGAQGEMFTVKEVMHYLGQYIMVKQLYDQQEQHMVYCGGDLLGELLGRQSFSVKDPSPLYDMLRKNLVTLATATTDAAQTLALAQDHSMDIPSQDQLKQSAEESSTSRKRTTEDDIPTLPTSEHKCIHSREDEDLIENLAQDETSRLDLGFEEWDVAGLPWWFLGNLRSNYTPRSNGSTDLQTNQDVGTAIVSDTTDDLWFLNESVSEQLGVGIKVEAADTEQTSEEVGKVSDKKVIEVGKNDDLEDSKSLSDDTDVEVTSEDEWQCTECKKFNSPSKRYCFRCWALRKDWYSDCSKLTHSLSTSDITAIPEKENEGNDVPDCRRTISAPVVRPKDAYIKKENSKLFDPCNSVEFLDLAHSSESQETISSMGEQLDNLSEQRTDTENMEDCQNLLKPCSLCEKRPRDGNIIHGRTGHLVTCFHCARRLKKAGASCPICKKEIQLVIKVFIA
Target sequence (Q00987 whole entry, looked up): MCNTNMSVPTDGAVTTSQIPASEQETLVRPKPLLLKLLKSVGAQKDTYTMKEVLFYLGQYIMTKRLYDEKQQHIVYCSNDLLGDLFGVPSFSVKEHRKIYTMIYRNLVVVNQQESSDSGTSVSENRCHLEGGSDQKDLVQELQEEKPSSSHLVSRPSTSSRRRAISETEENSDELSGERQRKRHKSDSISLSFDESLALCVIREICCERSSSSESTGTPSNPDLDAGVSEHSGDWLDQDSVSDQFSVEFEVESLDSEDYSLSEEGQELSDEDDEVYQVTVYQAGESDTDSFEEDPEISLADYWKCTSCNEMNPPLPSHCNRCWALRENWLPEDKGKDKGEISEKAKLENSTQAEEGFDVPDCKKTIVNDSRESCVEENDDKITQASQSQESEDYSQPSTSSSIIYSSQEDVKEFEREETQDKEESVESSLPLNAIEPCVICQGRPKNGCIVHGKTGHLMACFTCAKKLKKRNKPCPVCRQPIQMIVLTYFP
MPTP counter – fluorescence retest of MPTP screen hits in isolated mitochondria, single concentration; shares compounds with MPTP inh; membrane potential, Rhodamine 123 fluorescence; inhibition, % at 10 µM; 78% of 5,000 active; AID 624504, 2012; in the data active = inhibition above about 22%;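 also: 0% = DMSO vehicle and 100% = positive control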
MPTP abs DR – mitochondrial permeability transition pore inhibitors, dose response, biochemical, absorbance, uHTS hits. 58% of 780 active. isolated mitochondria swelling. IC50, µM. shares compounds with MPTP inh; in the data active = IC50 below about 20 µM
MPTP counter DR – fluorescent counter-screen in isolated mitochondria, dose response, counter-screen for MPTP inhibitor project, biochemical, fluorescence, uHTS hits. shares compounds with MPTP inh. isolated mitochondria counterscreen, fluorescence read-out. IC50, µM. 49% of 780 active. AID 651564, 2012; in the data active = IC50 below about 80 µM
The depositor's hits bear a star; i = inactive; . = not tested or not shown. Most compounds without a hit are left out; they make up all but 6.3% or so of the library.

SMILES	TIM10 inh	tim10-1 inh	tim23-1 inh	MPTP inh	Mdm2 MdmX PPI	MPTP counter	others
C[C@@H]1CN([C@@H](C)CO)C(=O)CCCn2nncc2CO[C@H]1CN(C)C(=O)Oc1ccc2ccccc2c1	.	.	.	-0.3	.	.
Cc1ccc(O)c(C(=O)c2cc(C(=O)NCc3ccccc3)c(=O)n(Cc3ccccc3)c2)c1	3.5	-1.1	9.9	7.6	18.7	.
CC(=O)c1cn(Cc2ccccc2F)c2ccccc12	-2.0	11.0	19.4	73.3*	22.9	69.9*
CCn1cc(C=C2C(=O)N(C)C(=O)N(C)C2=O)c2ccccc21	12.1	27.5	22.3	0.4	-14.1	.
C=CCn1c(O)c(C(C)=Nc2ccc(N(CC)CC)cc2)c(=O)[nH]c1=O	19.8	18.0	3.3	5.8	36.0	.
C=CCn1c(O)c(C(CC)=Nc2ccc(N(CC)CC)cc2)c(=O)[nH]c1=O	6.5	4.0	0.0	74.6*	18.5	29.0*
CC(=O)c1cn(Cc2ccccc2C#N)c2ccccc12	8.7	12.4	15.0	77.3*	-4.3	89.7*
Cc1ccc2c(c1)C1CN(C)CCC1N2C(=O)Nc1cccc(Cl)c1 (stereo unspecified)	10.4	2.0	14.5	94.4*	23.4	91.0*
CC(=O)C1C(N2CC2)CC2C3CC=C4CC(O)CCC4(C)C3CCC21C (stereo unspecified)	.	.	.	-0.5	.	.
COc1ccccc1/C=C1\C(=O)NC(=S)N(c2ccccc2)C1=O	-17.8	13.7	-4.9	1.9	26.2	.
FC(F)(F)c1cccc(NC2=NCCS2)c1	.	.	.	10.3	.	.
S=C(NCCc1ccccc1)N1Cc2ccc(Br)cc2-n2nncc2C1	.	.	.	2.4	.	.
CC1=C(N2CC2)C(=O)C(CO)=C(N2CC2)C1=O	.	.	.	-1.7	.	.
CCN1CCC(O)(c2ccccc2)C(C(=O)c2ccccc2)C1 (stereo unspecified)	9.4	-2.5	8.4	-4.1	5.5	.
CCC(=Nc1ccc(OC)cc1OC)c1c(O)n(C)c(=O)n(C)c1=O	30.7	37.7	34.2	33.6	19.2	.
O=C(Nc1ccc(Cl)cc1)Nc1nccs1	23.9	14.0	14.4	85.6*	19.1	88.6*
O=P1(c2ccccc2)Nc2ccccc2N1c1ccccc1 (stereo unspecified)	.	.	.	1.8	.	.
CCOC(=O)C(O)(c1ccc(NC(=S)NC(=O)c2ccc(Cl)cc2Cl)c(C)c1)C(F)(F)F (stereo unspecified)	31.5	39.2	40.3	86.7*	20.7	90.2*
O=C(c1cc(C(=O)NCc2ccccc2)c(=O)n(Cc2ccccc2)c1)c1cc(Br)ccc1O	5.0	21.4	26.4	84.2*	28.8	72.4*
COC(/C(C)=C/C=C/C(C)=C/c1coc(C)n1)C(C)C1CC(O)C2(C)OC2C=CC(C)C2CC(CC(=O)O2)CC2OC2C(=O)O1 (stereo unspecified)	.	.	.	0.5	.	.
CCN(CC)CCCNC(=O)c1c(O)c2ccccc2n(Cc2ccccc2)c1=O	-29.4	-50.6	-80.5	78.9*	27.5	-6.8	MPTP abs DR=16.3*;MPTP counter DR=>80
COCCNCCOc1ccc(C(C)(C)c2ccccc2)cc1	17.1	1.4	1.1	77.5*	2.2	-9.2	MPTP abs DR=7.74*;MPTP counter DR=>80
Cc1ccc(OC(=O)N(C)C[C@H]2OCc3cnnn3CCCC(=O)N([C@@H](C)CO)C[C@H]2C)cc1	.	.	.	-0.9	.	.
O=C(NN=Cc1ccc(N(CCCl)CCCl)cc1)C(=O)c1c[nH]c2ccccc12	.	.	.	1.6	.	.
CCN1C(=O)NC(=O)/C(=C/c2cc(C)n(-c3sc(C)c(C)c3C#N)c2C)C1=O	-6.1	9.0	24.2	56.8*	15.8	35.0*
SMILES	TIM10 inh	tim10-1 inh	tim23-1 inh	MPTP inh	Mdm2 MdmX PPI	MPTP counter	others
CCC(=Nc1cccc(C(F)(F)F)c1)c1c(O)n(C)c(=O)n(C)c1=O	-11.3	-3.5	12.4	79.6*	6.6	0.6	MPTP abs DR=9.01*;MPTP counter DR=14.3*
O=S(=O)(c1ccccc1)C1CN1c1c(F)c(F)c(F)c(F)c1F (stereo unspecified)	.	.	.	1.3	.	.
O=Cc1cn(Cc2ccccc2F)c2ccccc12	9.1	7.4	-3.7	2.3	13.4	.
ClC(Cl)=C(c1ccc(Cl)cc1)c1ccc(Cl)cc1	2.3	4.5	10.8	77.1*	-18.6	-3.2	MPTP abs DR=i;MPTP counter DR=78.4*
O=C1NC(=O)N(c2ccccc2)C(=O)/C1=C/c1ccc(Sc2ccccc2)o1	.	.	.	51.1*	.	42.5*
O=C(CCN1CC1)OCCOC(=O)CCN1CC1	.	.	.	2.0	.	.
CC1(C)C(=O)CC[C@@]2(C)C1=CCC1C2CC[C@]2(C)C(=O)CCC12 (stereo partly specified)	-20.3	-9.1	26.4	59.4*	19.3	2.6	MPTP abs DR=6.31*;MPTP counter DR=13.2*
c1ccc(CN2Cc3ccccc3-n3nncc3C2)nc1	.	.	.	-1.4	.	.
C[C@]12C[C@@H](O)[C@H](O)CC1=CCC1C2CC[C@]2(C)C(=O)CCC12 (stereo partly specified)	-18.5	-32.3	-9.0	0.1	6.5	.
c1cc2c(cc1NC1=NCCO1)CCCC2	.	.	.	0.7	.	.
CCN(CC)CCNC(=O)c1c(O)c2ccccc2n(Cc2ccccc2)c1=O	9.8	-1.4	-40.5	-3.5	6.7	.
CCOC(=O)C(O)(c1ccc(NC(=S)NC(=O)c2ccc(Cl)cc2Cl)cc1)C(F)(F)F (stereo unspecified)	34.5	34.5	39.9	4.3	27.4	.
CCC(=C(c1ccc(O)cc1)c1ccc(OCCN(C)C)cc1)c1ccccc1	.	.	.	-1.4	.	.	MPTP abs DR=i;MPTP counter DR=>80
CC(C)C(=O)c1cn(Cc2ccccc2C#N)c2ccccc12	10.3	18.4	16.0	-4.4	9.8	.
O=C1NC(=O)C2(CCN(c3ccccc3)CC2)C(=O)N1	.	.	.	0.3	.	.
CN1CCC(O)(c2ccccc2)C(C(=O)c2ccccc2)C1 (stereo unspecified)	15.0	19.8	22.2	54.6*	-1.9	2.5	MPTP abs DR=i;MPTP counter DR=>80
CCC(=NCCN1CCCCC1)c1c(O)n(C)c(=O)n(C)c1=O	4.5	4.5	10.3	0.3	-0.6	.
COC(=O)C1=C(c2ccc(OCc3ccccc3)cc2)C[C@@H]2CC[C@H]1N2C	.	.	.	0.4	.	.
CCN1C(=O)/C(=C/c2ccc(N(CC)CC)cc2OC)C(=O)NC1=S	4.9	34.3	48.2	65.8*	7.5	-12.7
CN1C(=O)C(=Cc2ccccc2OCc2ccccc2Cl)C(=O)N(C)C1=O	36.2	11.9	34.2	61.1*	13.1	44.2*
CCN(CC)S(=O)(=O)c1ccc(NN=C(C#N)C#N)cc1	-5.8	-4.7	9.8	102.6*	-2.2	80.3*
COc1cc2c(cc1OC)C1C(=O)c3ccc4c(c3OC1CO2)CC(C(C)C)O4 (stereo unspecified)	.	.	.	103.2*	.	88.3*
